From PubChem BioAssay (NCATS)
Records with an inconclusive call do not appear. Active and inactive are the calls of the source. Unless noted, calls come from the whole dose curve; as a rule, active = well fitted curve in the direction sought with a large enough effect; inconclusive = small, poorly fitted or top-dose-only effect, or another doubt; inactive = no such curve, though single readings can be large; an effect the other way counts as inactive or inconclusive.

Legend:
[1] = P-glycoprotein substrates identified in KB-8-5-11 adenocarcinoma cell line, qHTS therapeutic library screen (AID 1346987); note: nearly all actives have a fitted effect of over 65% in size; for activity change, negative = cytotoxicity: series mostly up to about 44 µM; % is set by controls: 0 for no effect and ±100 for the full control effect
Outline: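 Human cervical adenocarcinoma KB-8-5-11 cells, selected in colchicine to over-express P-gp and assayed without it, were exposed for 72 h to titrated compounds. An ATP-based luminescent viability signal gave AC50.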

[2] = qHTS assay for small molecule agonists of the antioxidant response element (ARE) signaling pathway (AID 651741; active = well fitted activation curve with a large enough effect in the signal ratio; the % refers to the signal ratio; note: potency is the fitted concentration of half-maximal effect); conditions: HepG2 ARE-bla reporter, beta-lactamase FRET ratio, 16 h
Outline: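 Beta-lactamase reporter expression driven by the antioxidant response element in HepG2 cells was detected by fluorescence with LiveBLAzer B/G FRET substrate (2 h, room temperature) following 16 h compound treatment at 37 C.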

[3] = qHTS assay for small molecule activators of the p53 signaling pathway (AID 651743; active = well fitted activation curve with a large enough effect in the signal ratio, not every such curve was filed as active; the % refers to the signal ratio; note: series mostly up to about 92 µM; % of control where 0% means no effect); conditions: HCT-116 p53RE-bla, beta-lactamase FRET ratio, 16 h; hits give high values
Outline: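 Here HCT-116 cells with an integrated p53-responsive beta-lactamase gene were incubated with compounds (16 hours, 37 C) after a 5-hour plating period; beta-lactamase activity was detected as fluorescence intensity via B/G FRET substrate.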

[4] = qHTS assay for small molecule activators of the nuclear factor-kappa B (NF-kB) signaling pathway (AID 651749; active = well fitted activation curve with a large enough effect in the signal ratio; the % refers to the signal ratio; note: series mostly up to about 77 µM; % of control where 0% means no effect); conditions: NF-kB-bla ME-180 cells, beta-lactamase FRET ratio, 16 h; hits give high values
Outline: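 Beta-lactamase reporter expression, controlled by NF-kB response elements in ME-180 cells, was quantified fluorometrically via FRET disruption; cells at 2,000/well had been incubated with 23 nL test compound for 16 hr.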

[5] = qHTS assay for small molecule disruptors of the mitochondrial membrane potential - 1 hr assay (AID 651754; calls by dose curve; note: potency is the fitted concentration of half-maximal effect; nearly all actives have a fitted effect of over 35% in size)
Outline: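 In this qHTS format, a 1 hr compound treatment of HepG2 cells precedes Mito-MPS staining, and membrane potential is judged from aggregate (red) against monomer (green) fluorescence intensity.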

[6] = qHTS assay for small molecule disruptors of the mitochondrial membrane potential - 5 hr assay (AID 651755; calls by dose curve; note: potency is the fitted concentration of half-maximal effect; nearly all actives have a fitted effect of over 40% in size); conditions: JC-1-type ratio dye
Outline: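 Seed HepG2 overnight, add compound, incubate 5 hr at 37C and 5% CO2, stain 30 min with Mito-MPS, then measure monomer (490/535 nm) and aggregate (540/590 nm) fluorescence.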

[7] = target: Peroxisome proliferator-activated receptor alpha (Homo sapiens) (UniProt Q07869); assay: qHTS assay for small molecule agonists of the peroxisome proliferator-activated receptor alpha (PPARalpha) signaling pathway (AID 651778); conditions: PathHunter PPARalpha complementation, chemiluminescence, 6 h; hits give high values; note: % of control where 0% means no effect
Sequence of Peroxisome proliferator-activated receptor alpha (Homo sapiens) (Q07869 whole entry, looked up): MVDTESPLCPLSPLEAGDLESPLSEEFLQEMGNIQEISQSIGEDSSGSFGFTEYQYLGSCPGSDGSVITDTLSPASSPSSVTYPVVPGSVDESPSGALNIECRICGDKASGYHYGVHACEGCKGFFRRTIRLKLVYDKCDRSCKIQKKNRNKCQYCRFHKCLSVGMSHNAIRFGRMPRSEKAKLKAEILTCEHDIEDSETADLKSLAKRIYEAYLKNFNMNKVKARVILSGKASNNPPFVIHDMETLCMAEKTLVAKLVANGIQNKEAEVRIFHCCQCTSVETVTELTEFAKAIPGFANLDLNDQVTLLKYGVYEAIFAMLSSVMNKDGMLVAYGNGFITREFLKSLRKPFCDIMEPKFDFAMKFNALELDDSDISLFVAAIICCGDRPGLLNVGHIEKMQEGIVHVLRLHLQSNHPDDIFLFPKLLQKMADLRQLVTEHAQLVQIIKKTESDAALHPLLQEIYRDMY
Outline: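 Cells plated at 2,000/well and held overnight at 37 C, 5% CO2, then compound added by pin tool for 6 hr; after PathHunter detection reagent and 60 min at room temperature, chemiluminescence from enzyme complementation was read.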

[8] = target: Nuclear receptor ROR-gamma (Homo sapiens) (UniProt P51449); assay: qHTS assay for small molecule antagonists of the retinoid-related orphan receptor gamma (ROR-gamma) signaling pathway (AID 651802);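 note: CHO cells with doxycycline-induced ROR-gamma expression; luciferase reporter luminescence driven by ROR response element; series mostly up to about 92 µM; % is set by controls: 0 for no effect and ±100 for the full control effect; nearly all actives have a fitted effect of over 60% in size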
Sequence of Nuclear receptor ROR-gamma (Homo sapiens) (P51449 whole entry, looked up): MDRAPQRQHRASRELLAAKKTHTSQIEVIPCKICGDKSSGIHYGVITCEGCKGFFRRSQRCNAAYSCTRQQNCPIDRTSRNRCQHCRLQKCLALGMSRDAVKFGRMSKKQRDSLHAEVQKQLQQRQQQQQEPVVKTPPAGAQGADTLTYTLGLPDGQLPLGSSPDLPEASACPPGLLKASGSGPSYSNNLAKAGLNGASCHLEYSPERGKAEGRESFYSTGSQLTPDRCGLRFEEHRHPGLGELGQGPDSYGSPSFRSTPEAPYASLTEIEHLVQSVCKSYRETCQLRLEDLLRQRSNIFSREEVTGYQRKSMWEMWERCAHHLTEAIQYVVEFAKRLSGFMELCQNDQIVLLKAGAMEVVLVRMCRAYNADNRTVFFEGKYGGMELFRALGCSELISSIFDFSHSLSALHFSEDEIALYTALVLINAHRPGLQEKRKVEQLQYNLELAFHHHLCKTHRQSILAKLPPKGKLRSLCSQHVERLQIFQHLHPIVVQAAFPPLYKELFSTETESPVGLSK
Outline: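 Doxycycline-induced reporter activity in engineered CHO cells (TET-inducible ROR, RORE-LUC) was measured by luminescence after 16hr compound exposure at 37C.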

[9] = qHTS assay for small molecule agonists of the antioxidant response element (ARE) signaling pathway measured by Nrf2-dependant transcriptional activity - cell viability counter screen (AID 720653; active = well fitted curve in the direction sought with a large enough effect in the repeat runs; an effect the other way counts as inactive or inconclusive; note: % is set by controls: 0 for no effect and ±100 for the full control effect); conditions: ARE-bla HepG2 viability, CellTiter-Glo ATP luminescence, 16 h; hits give low values
Outline: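 ARE-bla HepG2 cells (2,000/well) rested 5 hrs at 37C/5% CO2, then exposed to compounds in DMSO for 16 hrs. Viability was read in the same wells as intracellular ATP by luminescence, 30 min at room temperature after reagent addition.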

[10] = qHTS assay for cell viability of the p53RE-bla HCT-116 cell line (AID 743292); note: % is set by controls: 0 for no effect and ±100 for the full control effect; nearly all actives have a fitted effect of over 55% in size
Outline: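 Compound-exposed HCT-116 (p53RE-bla) cells, 4,000 per well, were kept 16 h at 37 C following a 5 h preincubation. Cell number was estimated from total ATP by CellTiter-Glo luminescence read after 30 min at room temperature.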

[11] = NS1 protein of Zika virus - qHTS assay to identify small molecule inhibitors in human HEK 293 cells (AID 1347053); note: nearly all actives have a fitted effect of over 55% in size; note: potency is the fitted concentration of half-maximal effect
Outline: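 Read-out is a two-antibody TR-FRET for ZIKV NS1, normalized between uninfected cells and infected cells. Compound added 1 h before MR766 infection at MOI 0.5; human HEK 293 cells incubated 24 h, 37 C.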

[12] = target: Tumor necrosis factor (Homo sapiens) (UniProt P01375); assay: qHTS assay to identify small molecules that stimulate Tumor Necrosis Factor-alpha (TNF-alpha) secretion (AID 651757; active = well fitted curve in the direction sought with a large enough effect in the signal ratio; the % refers to the signal ratio; note: 0% is about no effect)
Sequence of Tumor necrosis factor (Homo sapiens) (P01375 whole entry, looked up): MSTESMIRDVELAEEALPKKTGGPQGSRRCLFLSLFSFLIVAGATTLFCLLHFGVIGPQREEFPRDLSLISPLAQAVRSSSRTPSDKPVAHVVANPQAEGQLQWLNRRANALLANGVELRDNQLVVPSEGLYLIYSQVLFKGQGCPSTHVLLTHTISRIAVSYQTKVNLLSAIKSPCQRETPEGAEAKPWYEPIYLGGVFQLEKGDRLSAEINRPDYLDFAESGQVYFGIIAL
Outline: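 Using 3000 THP-1 cells per well, compounds and controls were applied for 17 hrs at 37 C. Detection followed with two labeled anti-TNF-alpha antibodies (cryptate donor, XL665 acceptor) for 3 hr at room temperature, measured by TR-FRET.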

[13] = qHTS assay to identify small molecules that stimulate interleukin-8 (IL-8) secretion (AID 651758; active = well fitted activation curve with a large enough effect in the signal ratio; the % refers to the signal ratio; note: 0% is about no effect)
Outline: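 Quantitative HTS in THP-1 monocytic cells at 2000 cells per well, with 16 hrs compound incubation at 37 C. IL-8 in the medium was then quantified by HTRF immunoassay, read after 1-3 hrs at room temperature.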

[14] = qHTS assay for environmental chemicals that activate the Aryl hydrocarbon Receptor (AhR) signaling pathway (AID 651777); conditions: 1A2-DRE human hepatoma cells, luciferase, 24 h; activation: hits give high values; note: potency is the fitted concentration of half-maximal effect; nearly all actives have a fitted effect of over 15% in size
Outline: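 Concentration–response screening used 1,200 1A2-DRE cells per well, 24 hr compound exposure (37 C, 5% CO2), and One-Glo luminescence as the AhR-driven CYP1A2 reporter signal.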

[15] = qHTS assay for small molecule antagonists of the retinoid-related orphan receptor gamma (ROR-gamma) signaling pathway - cell viability counter screen (AID 720652; active = well fitted curve in the direction sought with a large enough effect in the repeat runs; an effect the other way counts as inactive or inconclusive;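 note: CHO reporter cells with doxycycline-induced ROR-gamma expression; series mostly up to about 92 µM; compound exposure lasted 16 hr before ATP read; % is set by controls: 0 for no effect and ±100 for the full control effect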)
Outline: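 ATP-based viability readout in the ROR-gamma reporter CHO cells after 16 hr compound exposure under doxycycline induction.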

[16] = qHTS Assay for Identifying Gametocytocidal Compounds (AID 743244); note: potency is the fitted concentration of half-maximal effect; conditions: P. falciparum 3D7 stage III-V gametocytes, alamarBlue, 72 h; max response: hits give low values
Outline: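 Using 20,000 stage III–V 3D7 gametocytes per well, compounds were incubated 72 h under 37 °C/5% CO2. Viability was then assessed by 24 h alamarBlue reduction, measured fluorometrically at 525/598 nm.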

[17] = qHTS assay for cell viability of HEK293 cells (AID 743288); conditions: ATP luminescence (CellTiter-Glo), 18 h, hits give low values; note: % is set by controls: 0 for no effect and ±100 for the full control effect; nearly all actives have a fitted effect of over 50% in size
Outline: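 Readout is luciferase-coupled ATP content (CellTiter-Glo luminescence, 30 min room temperature) as a measure of metabolically competent cells. Parental HEK293 cells were plated 5 h or more before compound addition, then treated 18 h at 37 C.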

C[C@H]1CC[C@@]2(OC1)O[C@H]1CC3C4CC[C@H]5C[C@@H](O)[C@H](O)C[C@]5(C)C4=CC(=O)[C@]3(C)[C@H]1[C@@H]2C (some centres not stated)
inactive: Potency [1]

C=C1C(=O)OC2CC(C)=C(C(C)CCCO)C(O)C12 (configuration not stated)
inactive: Potency [1]

COc1ccc(/C=C/C(=O)O[C@@H]2[C@@H](O)[C@@H](O)[C@H](O[C@@H]3C=C(CO)[C@H]4[C@H](O[C@@H]5O[C@H](CO)[C@@H](O)[C@H](O)[C@H]5O)OC=C[C@H]43)O[C@H]2C)cc1O
inactive: Potency [1]

C=CC(C)(O)CC/C=C(\C)C(=O)OC1C(O)C(CO)OC(OC(=O)C23CCC(C)(C)CC2C2=CCC4C5(C)CCC(OC6OC(COC7OCC(OC(C)=O)C(O)C7OC7OC(COC(C)=O)C(O)C(O)C7O)C(O)C(O)C6O)C(C)(C)C5CCC4(C)C2(C)C(O)C3O)C1OC1OCC(OC2OCC(O)C(OC3OCC(O)C(O)C3O)C2O)C(O)C1O (configuration not stated)
inactive: activity change, negative = cytotoxicity [1] 9.63% [at 5.11 µM]

C=CC1(C)CC(OC(=O)/C(C)=C\COC(C)=O)C(C(=C)C(=O)O)C(O)C1C(=C)CO (configuration not stated)
inactive: Potency [1]

C/C=C1\[C@H](O[C@@H]2O[C@H](CO)[C@@H](O)[C@H](O)[C@H]2O)OC=C(C(=O)OC)[C@H]1CC(=O)O
inactive: Potency [1]

Nc1ccccc1N
active: Potency [2] 18.8 µM | Potency [5] 3.76 µM | Potency [6] 5.96 µM
inactive: activation [3] 9.56% | activation [4] -0.857% | max response [7] -5.51% | outcome [8] | max response [9] 1.96% | outcome [10] | Potency [1] | Potency [11]

Cc1ccc(N)cc1O
inactive: activation [3] 1.03% | outcome [12] | outcome [13] | max response [7] -3.15% | outcome [8] | outcome [15] | max response [9] -11.4% | max response [17] 3.99% | outcome [10] | Potency [1]
active: Potency [2] 42.2 µM | Potency [5] 23.7 µM | Potency [14] 44.7 µM | Potency [16] 31.6 µM | Potency [11] 31.6 µM
